Source: PubChem BioAssay (National Center for Advancing Translational Sciences (NCATS))
Sampled rows, rich in hits. Any-hit rate of the full collection: about 7.5%.
SMN2 splice up: enhancers of SMN2 splice variant expression; HEK293 SMN2-luciferase splicing reporter, luminescence, 30-36 h; Potency, µM (series often up to 46.1 µM), without a hit: at the top dose activity change, positive = activation, usual class: activators; actives 2.8% (n = 210,000); AID 1458; also: % of control where 0% means no effect; nearly all actives have a fitted effect of over 55% in size
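HEK293 cells carry an SMN2 […]–luciferase reporter in which exon 7 inclusion puts luciferase in frame. Cells were plated 10-12 h before compound addition, then incubated 30-36 h at 37C. ONE-Glo luminescence was read; sodium butyrate at 4.5 mM final served as control.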
Rab9 prom act: activators of Rab9 promoter; Huh7 Rab9 promoter-luciferase reporter, luminescence, 24 h; Potency, µM (highest dose often 9.22 µM), for the others: at the highest dose activation, negative = inhibition, usual class: activators; actives 2.8% (n = 320,000); also: % of control where 0% means no effect; nearly all actives have a fitted effect of over 60% in size
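Huh7 reporter line, Rab9 promoter upstream of luciferase. Compound exposure 24 h at 37 °C in reduced-serum medium with 10% FBS. Read-out: luminescence.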
ELG1 genotoxic: inducers of genotoxicity in HEK293T ELG1-luciferase cells. AID 504466. Potency, µM (highest dose often 46 µM), inactives show at the highest dose activity change, positive = activation, actives largely listed as activators. actives 1.3% (n = 330,000). HEK293T ELG1-luciferase reporter, luminescence, 16 h; also: % of control where 0% means no effect; nearly all actives have a fitted effect of over 60% in size
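ELG1-luciferase HEK293T cells, 2,000/well; compound pinned in; 16 hr, 37 °C, 5% CO2; ONE-Glo, 30 min RT; luminescence on CCD imager.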
FLuc counter: firefly luciferase modulation, counter-screen for miR-21 project. P08659. purified FLuc, Km substrates, luminescence inhibition. Potency, µM (doses to about 57.5 µM), inactives show at the highest dose activity change, negative = inhibition, usual class: inhibitors. actives 6.9% (n = 360,000). AID 588342;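 also: plate controls were vehicle for no effect and reference inhibitor for full effect; nearly all actives have a fitted effect of over 55% in size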
Target sequence (P08659 whole entry, looked up): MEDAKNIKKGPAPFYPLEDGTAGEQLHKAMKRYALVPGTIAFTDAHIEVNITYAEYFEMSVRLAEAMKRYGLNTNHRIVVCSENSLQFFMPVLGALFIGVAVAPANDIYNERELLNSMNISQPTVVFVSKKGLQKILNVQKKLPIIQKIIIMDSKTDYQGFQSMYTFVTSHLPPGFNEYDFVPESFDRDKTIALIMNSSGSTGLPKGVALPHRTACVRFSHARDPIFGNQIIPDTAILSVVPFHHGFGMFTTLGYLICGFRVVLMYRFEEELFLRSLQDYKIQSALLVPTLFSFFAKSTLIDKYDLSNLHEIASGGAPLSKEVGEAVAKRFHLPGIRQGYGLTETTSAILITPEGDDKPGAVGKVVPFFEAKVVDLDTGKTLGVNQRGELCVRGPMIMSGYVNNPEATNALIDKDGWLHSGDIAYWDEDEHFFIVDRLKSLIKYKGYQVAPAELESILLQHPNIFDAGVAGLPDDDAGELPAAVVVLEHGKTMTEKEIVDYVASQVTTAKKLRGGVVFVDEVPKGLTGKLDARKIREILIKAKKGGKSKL
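Biochemical qHTS of compounds, final roughly 60 µM downward over six points, against 10 nM purified firefly luciferase using Km concentrations of substrates (10 uM D-luciferin, 10 uM ATP) in Tris acetate pH 7.5 buffer; luminescence output.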
Luc counter: counter-screen: inhibitors of Kinase-Glo firefly luciferase; Q27757; Kinase-Glo luciferase, ATP luminescence, 8 min; Potency, µM (top dose mostly 38.3 µM), for inactives: top-dose activity change, negative = inhibition, most hits filed as inhibitors; actives 0.28% (n = 200,000); also: % is scaled to controls: 0 for no effect and ±100 for the full control effect; nearly all actives have a fitted effect of over 60% in size
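Compound is pinned into ATP-containing buffer (10 uM ATP, imidazole pH 7.2, 7 mM MgCl2). Kinase-Glo luciferase reagent is then added. Light output is recorded following an 8-min room-temperature incubation.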
NPC1 prom act: activates the NPC1 promoter. Huh7 NPC1 promoter luciferase reporter, 24 h. Potency, µM (highest dose often 9.22 µM), for the others: top-dose activation, most hits filed as activators. actives 2.4% (n = 320,000). AID 485313; also: % of control where 0% means no effect; nearly all actives have a fitted effect of over 60% in size
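Luciferase expression driven by the NPC1 promoter was measured in stably transfected Huh7 cells after a 24 h compound incubation, using a luciferase reagent and a luminescence read.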
* marks the source's active call; other numbers are inactive results; ? = inconclusive; . = no result shown; [ ] = remark or other dose. Calls follow the shape of the dose curve; as a rule, active = well fitted curve in the direction sought with a large enough effect; inconclusive = small, poorly fitted or top-dose-only effect, or another doubt; inactive = no such curve, though single readings can be large; an effect the other way counts as inactive or inconclusive. Potency is read from the fitted curve at half-maximal effect.

SMILES	SMN2 splice up	Rab9 prom act	ELG1 genotoxic	FLuc counter	Luc counter	NPC1 prom act
O=c1c(-c2nc3ccccc3s2)cccn1Cc1ccc(Cl)cc1	-20%	?	?	13µM*	-8%	22%
C/C(=N\NC(=O)c1ccc(-n2cnnn2)cc1)c1ccc(C)cc1	.	-5%	2%	-10%	.	1%
Cc1ccc(CSc2nc3cccnc3n2Cc2ccc(C(=O)NCCc3cccs3)cc2)cc1	.	.	.	0.43µM*	.	.
CC1CCCC(C)N1C(=O)CSc1nnc(-c2cccs2)o1 (stereo unspecified)	11µM*	1.6µM*	?	12µM*	-1%	1.1µM*
CCCCCCSc1ccc(-c2nc3ccc(C)cn3c2NCc2ccccc2)cc1OC	.	1%	-3%	-2%	.	-2%
CCn1c(=O)cc(OCC(=O)NCCCN2CCC(C)CC2)c2ccccc21	25%	-2%	16µM*	0%	3%	-1%
Oc1ccc(-c2nc3ccc4ccccc4c3c3c2CCC3)cc1O	-18%[1.84 µM]	1%	9%	24µM*	-1%	-2%
N#Cc1c(NC(=S)NC(=O)C2CCCC2)sc2c1CCCCC2	.	?	1%	?	.	19%
COc1ccc(CC(=O)Nc2ccc(-c3cn4ccccc4n3)cc2)cc1OC	-17%	18%	?	17µM*	-2%	21%
Cc1ccccc1NC(=O)c1nnn(-c2ccc3c(c2)OCCO3)c1N	.	0.89µM*	5%	6µM*	.	1.3µM*
CCOC(=O)c1c(C)[nH]c(C)c1S(=O)(=O)NCC(=O)Nc1ccc(CC)cc1	.	.	.	7%	.	.
Cc1cc(C)cc(OCCCn2c(-c3ccc(Cl)cc3)nc3ccccc3c2=O)c1	-9%	.	.	-5%	.	.
O=C(N/N=C/c1cccc2ccccc12)c1cccnc1	.	1%	6%	15µM*	.	2%
Cc1ccc(NC(=O)CN2C(=O)NC(C)(c3ccc4c(c3)OCO4)C2=O)cc1 (stereo unspecified)	.	.	-1%	.	.	.
CCOc1ccc(NC(=O)c2ccccc2C(=O)c2ccccc2)cc1OCC	.	-1%	-4%	4%	.	-6%
CCOC(=O)N1CCN(C(=O)/C=C/c2ccc(C(C)(C)C)cc2)CC1	.	-1%	-7%	?	.	-1%
COC(=O)c1c(C)[nH]c(/C=N/Nc2ccccc2)c1C	.	13%	?	11µM*	.	1%
O=C(NCc1ccccn1)c1ccc(Cl)c(S(=O)(=O)NCc2ccccc2)c1	.	-5%	3%	2%	.	1%
COC(=O)c1sc(N/N=C/c2ccc(C(C)C)cc2)nc1C	.	?	13%	19µM*	.	29%
CCOc1ccc(NC(=O)CCCNC(=O)Cn2cnc3sc(C)c(C)c3c2=O)cc1	.	4%	23%	-1%	.	-5%
O=C(c1ccccc1)c1c[nH]c2cc3c(cc2c1=O)OCCO3	22µM*	?	16%	?	-1%	22%
O=C(NNc1nc(-c2ccc(Cl)cc2)cs1)c1ccco1	19%	25%	1%	24µM*	1%	14%
O=C(Nc1ccc(N2CCCC(O)C2)cc1)c1snc2c(=O)[nH]cnc12 (stereo unspecified)	?	18%	?	2.1µM*	-6%	17%
O=C(NCC(c1cccnc1)N1CCOCC1)NC1CCCCC1 (stereo unspecified)	.	0%	4%	-2%	.	1%
CC(=O)c1cc2c(cc1NC(=O)c1ccco1)OCCO2	15%	-5%	0%	0%	5%	-6%
SMILES	SMN2 splice up	Rab9 prom act	ELG1 genotoxic	FLuc counter	Luc counter	NPC1 prom act
CC(C)Oc1ccc(C(=O)Nc2ccc3oc(-c4ccncc4)nc3c2)cc1	7%	.	.	-19%	.	.
CC(=O)Nc1cccc(Oc2ccc3c(c2)C(=O)NC3=O)c1	.	21%	?	11µM*	.	19%
O=C(OCC(=O)N1CCc2ccccc21)c1c2c(nc3ccccc13)CCCC2	.	21%	-19%	6.7µM*	.	8%
CCOC(=O)c1cnn(-c2cc(C)c3ccccc3n2)c1N	1%	-31%	7%	8.5µM*	-4%	?
COc1cc(C(=O)Nc2cc(C)c(O)c(-c3nc4ccccc4s3)c2)cc(OC)c1OC	14%	.	.	-11%	.	.
O=C(Cc1nc2ccccc2[nH]c1=O)c1ccccc1	11µM*	1.4µM*	?	3.4µM*	-20%	3.2µM*
O=C(Nc1ccc(NC(=O)C2CC2)cc1)c1cccs1	.	1.3µM*	?	13µM*	.	3.5µM*
CCc1ccc(CNC(=O)C2CCCN(S(=O)(=O)c3ccc4c(ccn4C)c3)C2)cc1 (stereo unspecified)	.	.	.	-5%	.	.
O=C(CSc1n[nH]c(-c2ccco2)n1)Nc1ccccc1Cl	.	-4%	-3%	1%	.	0%
N#Cc1ccccc1COC(=O)c1ccc2c(c1)OCCO2	.	25%	18%	13µM*	.	6%
CC(CCc1ccccc1)NC(=O)C(C)OC(=O)c1ccco1 (stereo unspecified)	.	1%	0%	1%	.	2%
COc1ccc(NC(=O)c2ccccc2[N+](=O)[O-])cc1	20%	18%	7%	-10%	2%	13%
COc1ccccc1/C=C/c1nc2ccccc2n1C(C)C	?	.	.	3.4µM*	.	.
C#CCN1C(=O)S/C(=C\c2ccc(-c3ccc(C(=O)O)cc3C)o2)C1=O	.	2.5µM*	?	7.6µM*	.	1.1µM*
O=[N+]([O-])c1ccccc1N/N=C/c1cc2ccccc2nc1Cl	-16%	?	?	?	-6%	?
Cc1ccc(C)c(NC(=S)c2nc3ccccc3s2)c1	?	?	4%	?	-4%	?
CCOc1ccc2nc(NC(=O)CN3CCN(C)CC3)sc2c1	23%	10%	14%	?	-3%	6%
CCN1CCC[C@@H](OC(=O)C(c2ccccc2)c2ccccc2)C1	-2%[20.6 µM]	.	.	.	2%[17.1 µM]	.
